ALOX15B inhib: qHTS Assay for Inhibitors of 15-hLO-2 (15-human lipoxygenase 2); Polyunsaturated fatty acid lipoxygenase ALOX15B (Homo sapiens), O15296; purified 15hLO-2, xylenol orange hydroperoxide absorbance; Potency, µM (highest dose often 57.1 µM), usual class: inhibitors; 110,000 compounds, 0.56% hits; note: nearly all actives have a fitted effect of over 60% in size
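Enzyme 50 nM, AA 45 uM, 25 mM Hepes pH 7.5 + 0.01% Triton X-100; cpd preinc 15 min RT, rxn 90 min RT; stop/detect with 200 uM XO + 300 uM Fe(II) in 50 mM H2SO4, 30 min; A573/A405.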
ALOX12 inhib: qHTS Assay for Inhibitors of 12-hLO (12-human lipoxygenase). Polyunsaturated fatty acid lipoxygenase ALOX12 (Homo sapiens), P18054. purified 12-hLO, xylenol orange hydroperoxide absorbance. Potency, µM (doses to about 57.1 µM), actives largely listed as inhibitors. 150,000 compounds, 0.12% hits; note: nearly all actives have a fitted effect of over 55% in size
Target sequence (P18054 whole entry, looked up): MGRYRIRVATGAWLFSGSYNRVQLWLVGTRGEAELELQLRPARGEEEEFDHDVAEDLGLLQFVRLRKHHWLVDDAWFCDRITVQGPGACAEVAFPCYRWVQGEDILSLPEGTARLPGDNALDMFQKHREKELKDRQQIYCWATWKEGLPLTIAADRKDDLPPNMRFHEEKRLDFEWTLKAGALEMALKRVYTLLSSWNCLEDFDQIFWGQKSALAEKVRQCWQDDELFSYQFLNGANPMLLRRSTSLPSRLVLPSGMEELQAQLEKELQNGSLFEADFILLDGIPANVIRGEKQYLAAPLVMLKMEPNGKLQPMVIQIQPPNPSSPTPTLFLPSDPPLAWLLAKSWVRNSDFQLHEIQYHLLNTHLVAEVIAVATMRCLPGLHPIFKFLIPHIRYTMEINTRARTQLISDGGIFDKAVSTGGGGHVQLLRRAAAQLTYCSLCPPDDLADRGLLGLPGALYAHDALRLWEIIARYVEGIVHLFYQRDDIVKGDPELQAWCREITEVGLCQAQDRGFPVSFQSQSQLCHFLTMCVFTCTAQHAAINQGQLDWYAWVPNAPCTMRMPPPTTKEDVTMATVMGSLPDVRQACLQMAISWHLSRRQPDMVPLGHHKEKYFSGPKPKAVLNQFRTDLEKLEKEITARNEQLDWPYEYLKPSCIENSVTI
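Hydroperoxide output read as Fe(III)-xylenol orange absorbance, 573-to-405 nm ratio, after 30 min reaction with 40 uM arachidonic acid. Enzyme: 150 nM purified human 12hLO, 15 min compound preincubation; 25 mM Hepes pH 7.0, room temperature.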
PNC inhibitor: High Content Assay for Compounds that inhibit the Assembly of the Perinucleolar Compartment | PC3M PTB-GFP, PNC prevalence imaging, 16 h; hits give low values | activity change (PNC), negative = inhibition, % at 10 µM | 140,000 compounds, 3.1% hits | AID 2417, 2010;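 active = readout at or below -70, meaning at least 70% loss of cells showing the perinucleolar compartment, a nuclear body marking cancer cells; inconclusive = readout between -30 and a set limit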
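Compounds are pinned in duplicate onto adhered PC3M cells stably expressing GFP-tagged PTB and incubated 16 h at 37 C. Cells are then fixed, nuclei stained with Hoechst, and PNC-positive cells counted.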
IMPase cell inh: qHTS Assay for Identifying the Cell-Membrane Permeable IMPase Inhibitors; inhibition (IP1 accumulation), % at 46.1 µM; Inositol monophosphatase 1 (Rattus norvegicus), P97697; 120,000 tested, under 10 active; AID 901, 2007; CHO-M1 cells, IP1 accumulation, HTRF TR-FRET ratio; active = well fitted curve in the direction sought with a large enough effect in the signal ratio, not every such curve was filed as active; inconclusive = small, poorly fitted or top-dose-only effect, or a change in a side signal; inactive = no such curve, though single readings can be large or run the other way; the % refers to the signal ratio;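 note: cells stimulated with carbachol in lithium chloride buffer; higher means more IMPase inhibition seen as more IP1 and lower FRET ratio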
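Seeded CHO-M1 cells were dosed with compound at up to 46 uM, stimulated with carbachol for 30 min, then lysed in IP-One detection reagents. Higher IP1 lowers the TR-FRET signal.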
HPGD inh: qHTS Assay for Inhibitors of HPGD (15-Hydroxyprostaglandin Dehydrogenase); AID 894, 2007; Potency, µM, actives largely listed as inhibitors; purified HPGD, NADH fluorescence kinetic, PGE2 substrate; 150,000 compounds, 4.3% hits; 15-hydroxyprostaglandin dehydrogenase [NAD(+)] (Homo sapiens), P15428; active = well fitted inhibition curve with a large enough effect, not every such curve was filed as active; inconclusive = small, poorly fitted or top-dose-only effect, or another doubt; inactive = no such curve, though single readings can be large or run the other way
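20 nM HPGD preincubated 15 min at room temperature with compound in 50 mM Tris-HCl pH 8, 0.01% Tween 20. Started with 1 mM NAD+ and 30 uM prostaglandin E2; NADH fluorescence (360/450 nm) read 5 times over 30-s intervals, last minus first.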
IMPase Li inh: qHTS Assay for Identifying the Cell-Membrane Permeable IMPase Inhibitors: Potentiation with Lithium. 210,000 compounds, 0.35% hits. CHO-M1 cells, IP1 TR-FRET (IP-One), carbachol + lithium. Potency, µM (titrated, usually from 59.4 µM), most hits filed as inhibitors;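 note: IP1 builds up when IMPase is blocked and the TR-FRET signal falls; nearly all actives have a fitted effect of over 50% in size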
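Concentration–response in CHO-M1 cells, lithium-potentiated; 30 min at 37C. IP1 detected by competitive TR-FRET after 10 min lysis at RT. Hill-fitted AC50.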
Of the large screens only hits and unclear results are named; the others gave an inactive call. Hits are enriched below; roughly 5.3% of the tested compounds scored in any of these assays. Unless noted, calls come from the whole dose curve; as a rule, active = well fitted curve in the direction sought with a large enough effect; inconclusive = small, poorly fitted or top-dose-only effect, or another doubt; inactive = no such curve, though single readings can be large; an effect the other way counts as inactive or inconclusive.

COc1cccc(CNCc2ccc(SC)cc2)c1OC	none
c1ccc(Cn2ccnc2SCc2nnc(-c3ccccc3)o2)cc1	HPGD inh 25µM
O=C1N=C(N2CCc3ccccc3C2)S/C1=C\c1cccc(O)c1	HPGD inh 5µM (no result: ALOX15B inhib, IMPase cell inh)
COc1cccc(Nc2nc(C)cc(C)c2C#N)c1	PNC inhibitor -100 (no result: ALOX15B inhib)
C/C(=C\c1ccccc1)CN1CCC(C(=O)N2CCCCC2)CC1	HPGD inh 14µM (no result: ALOX15B inhib, IMPase cell inh)
Cc1cc(C)cc(NC(=O)c2ccc(S(=O)(=O)C(F)F)cc2)c1	none (no result: ALOX15B inhib)
CCC(=O)Nc1nc(-c2ccc3c(c2)CC(C)N3S(C)(=O)=O)cs1 (configuration not stated)	none (no result: ALOX15B inhib, ALOX12 inhib, PNC inhibitor, IMPase cell inh, HPGD inh)
Cc1ccc(S(=O)(=O)NNC(=S)NC(=O)c2ccc([N+](=O)[O-])cc2)cc1	HPGD inh 28µM (no result: ALOX15B inhib, IMPase cell inh)
CC(C)c1ccc(Oc2cccc(C(=O)/C(C#N)=C/N(C)C)c2)cc1	HPGD inh 16µM
O=C(CC1NCCNC1=O)Nc1ccc2c(c1)OCO2 (configuration not stated)	PNC inhibitor -91
C=CCN=C1NN=C(c2ccc3c(c2)OCCO3)CS1	none (no result: ALOX15B inhib, ALOX12 inhib, PNC inhibitor, IMPase cell inh, HPGD inh)
COc1ccc(C2SCCN2C(=S)Nc2cccc(Cl)c2)cc1 (configuration not stated)	ALOX12 inhib inconclusive, PNC inhibitor -102 (no result: ALOX15B inhib, IMPase cell inh)
COc1ccccc1NC(=O)C1=C(C)Nc2nc(SCc3ccccc3C)nn2C1CC(C)C (configuration not stated)	none (no result: ALOX15B inhib, ALOX12 inhib, PNC inhibitor, HPGD inh, IMPase Li inh)
Fc1ccc(CSc2ncnc3scc(-c4ccccc4)c23)cc1	none (no result: ALOX15B inhib, IMPase cell inh)
COCCN(C(=O)Nc1ccc(OC)cc1OC)C1CCN(C(C)C)CC1	none
Cc1nc(N2CCOCC2)nc(OCCN2CCOCC2)c1[N+](=O)[O-]	PNC inhibitor inconclusive (no result: ALOX15B inhib, IMPase cell inh)
Cc1ccc(S(=O)(=O)CC#CCOC(=O)c2ccc([N+](=O)[O-])cc2)cc1	ALOX15B inhib inconclusive, PNC inhibitor inconclusive, HPGD inh 12.6µM
O=C(CSc1nccc(=O)[nH]1)Nc1ccc(Br)c(Cl)c1	HPGD inh 32µM
CCOC(=O)c1ccc(CC2S/C(=C(\C#N)C(C)=O)NC2=O)cc1 (configuration not stated)	HPGD inh 14µM
COc1ccc2cc3cc(C(=O)Nc4cc(OC)c(OC)c(OC)c4)oc3nc2c1	PNC inhibitor -105.0
Cc1ccc(NC2=C/C(=N/S(=O)(=O)c3cccs3)c3ccccc3C2=O)cc1	PNC inhibitor -101 (no result: ALOX15B inhib, IMPase cell inh)
CCN(CC)C(=O)N1CCn2c(nc3ccccc32)C1	none (no result: ALOX15B inhib)
O=C(Cc1coc2ccc3ccccc3c12)Nc1nnc(C2CC2)s1	PNC inhibitor -100.4, IMPase cell inh inconclusive (no result: HPGD inh, IMPase Li inh)
c1nnc(NC2=NCCC2)s1	PNC inhibitor -111
N#CCCn1c(=O)c(-c2ccccc2)nc2cnc(Oc3cccc(Cl)c3)nc21	HPGD inh inconclusive, IMPase Li inh inconclusive (no result: PNC inhibitor, IMPase cell inh)
CSCCC(NC(=O)c1cc([N+](=O)[O-])ccc1Cl)C(=O)O (configuration not stated)	PNC inhibitor -82 (no result: ALOX15B inhib)
Cc1ccc(C(=O)N2CCCC(c3nc4c(nnn4Cc4ccccc4)c(=O)[nH]3)C2)cc1 (configuration not stated)	PNC inhibitor inconclusive, HPGD inh 3.5µM
OCc1ccccc1	none (no result: PNC inhibitor, IMPase cell inh)
CC(C)N1C(=O)CC(Nc2ccc(N3CCOCC3)cc2)C1=O (configuration not stated)	ALOX15B inhib 25µM, ALOX12 inhib inconclusive
O=C(NCCN1CCOCC1)c1ccc(F)cc1	none
CCCCCCc1ccc(-c2ncc(N)cn2)cc1	PNC inhibitor inconclusive, HPGD inh inconclusive
COc1ccccc1C(=O)NC(=S)NNC(=O)c1sc2ccccc2c1Cl	PNC inhibitor inconclusive, HPGD inh 32µM (no result: ALOX15B inhib)
Nn1c(=O)c2ccccc2n2c(SCc3ccc(C(F)(F)F)cc3)nnc12	HPGD inh 11µM
CCOC(=O)c1c(CN(CC)CC)oc2ccc(OC)cc12	PNC inhibitor -100.0 (no result: ALOX15B inhib)
CCc1nnc(NC(=O)CSc2nc3c(c(=O)n2C)SC(C)C3)s1 (configuration not stated)	none (no result: ALOX15B inhib)
CSc1nc2ccc(NS(=O)(=O)c3ccc4c(c3)OCCO4)cc2s1	none
CC[C@@H]1Cn2c(c3nc(-c4cc(Cl)cc(Cl)c4Cl)nc-3n(C)c2=O)N1	HPGD inh inconclusive (no result: PNC inhibitor, IMPase cell inh)
c1ccc(CN=C2NN=C(c3ccccc3)CS2)cc1	none (no result: ALOX15B inhib, ALOX12 inhib, PNC inhibitor, IMPase cell inh, HPGD inh)
COc1ccc(OCc2ccc(C(=O)O)cc2)cc1	none
Cc1cc(C)c(C#N)c(SCCS(=O)(=O)c2ccc(C(C)(C)C)cc2)n1	HPGD inh 14.1µM
Cc1cc(C)c(C#N)c(SCC(=O)NC(C)(C)C)n1	PNC inhibitor inconclusive
Cc1ccc(-c2nn(-c3cc(N4CCNCC4)ccc3[N+](=O)[O-])c(=O)c3ccccc23)cc1	none (no result: ALOX15B inhib, ALOX12 inhib, PNC inhibitor, IMPase cell inh, HPGD inh)
Fc1cccc(NCc2ccccc2-c2nnc(-c3ccccc3Cl)o2)c1	none (no result: ALOX15B inhib, ALOX12 inhib, PNC inhibitor, HPGD inh, IMPase Li inh)
Cc1ccc(-c2n[nH]c(=O)c3ccccc23)cc1S(=O)(=O)NCCO	PNC inhibitor inconclusive, HPGD inh 14µM
COc1ccc(CNC(=O)C2CCC(CNS(=O)(=O)c3cccc4nsnc34)CC2)cc1 (configuration not stated)	PNC inhibitor inconclusive
COc1ccc(NC(=O)NC2CCN(C(C)C)CC2)c(OC)c1	PNC inhibitor -80
O=C1Nc2cc(C(=O)N3CCc4ccccc4C3)ccc2S/C1=C\c1ccccc1	HPGD inh 15.8µM (no result: ALOX15B inhib, IMPase cell inh)
NC(=O)[C@@H]1CCCNC1	none (no result: PNC inhibitor, IMPase cell inh)
Cc1cc(C(F)F)n2nc(C(=O)Nc3ccc(F)c(Cl)c3)nc2n1	none (no result: ALOX15B inhib, ALOX12 inhib, PNC inhibitor, HPGD inh, IMPase Li inh)

High-throughput results (PubChem BioAssay)
